Test systems include K-562 leukemia; MALME-3M melanoma; MDA-MB-231 breast; RXF 393 renal; SF-268 CNS; SF-295 CNS; SF-539 CNS; UACC-257 melanoma; M14 melanoma; HCT-15 colon; HT29 colon; SNB-75 CNS; SNB-19 CNS; U251 CNS; PC-3 prostate; SK-MEL-5 melanoma; UACC-62 melanoma; LOX IMVI melanoma; SK-MEL-28 melanoma; SK-MEL-2 melanoma.
What all share (test): NCI-60 one-dose screen, 48 h (100 = growth as untreated, 0 = no growth, -100 = all killed)
Holding throughout (settings): 10 µM unless noted

Compounds without any hit were thinned out: in the full panel of roughly 83,000, 20% have a hit.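 Single-dose data. Exposure time 48 hours. Values below 10 considered active.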 A number with no mark means an inactive call. The source made the active and inactive calls.

Consider `CCCCN1C(=O)/C(=c2\sc3n(c2=O)C2C(NN=3)N(CC)C(=O)N2CC)c2cc(Cl)ccc21` (stereo not given), for which the growth is 25.3% in the assay on K-562 leukemia; 73.9% in the assay with MALME-3M melanoma; 58.3% with MDA-MB-231 breast; 77% in the assay on RXF 393 renal; 75.4% in the assay on SF-268 CNS; 62.3% with SF-295 CNS. Further, the growth was 59.4% in the assay with SF-539 CNS; 89.4% with UACC-257 melanoma; 70.3% with M14 melanoma; 43.9% with HCT-15 colon; 88.4% in the assay on HT29 colon; 69.1% in the assay with SNB-75 CNS. Further, the growth was 90.8% in the assay on SNB-19 CNS; 65.4% in the assay with U251 CNS; 71.2% with PC-3 prostate; 66% with SK-MEL-5 melanoma; 47.5% in the assay on UACC-62 melanoma; 75.6% in the assay on LOX IMVI melanoma. In addition, the growth in the assay with SK-MEL-28 melanoma was 72.1%; in the assay on SK-MEL-2 melanoma it was 79.9%.
On to `CS(=O)(=O)c1ccc(-c2nc3ccccn3c2-c2nc3ccc([N+](=O)[O-])cc3[nH]2)cc1`, for which the growth in the assay on K-562 leukemia is 91.3%; in the assay on MALME-3M melanoma, 86%; with MDA-MB-231 breast, 86.5%; in the assay with RXF 393 renal it was 101%; in the assay on SF-268 CNS it was 94.1%; with SF-295 CNS it was 92.2%. The growth is 89.5% with SF-539 CNS; 106% in the assay with UACC-257 melanoma; 97.3% in the assay on M14 melanoma; 97.1% in the assay with HCT-15 colon; 109% with HT29 colon; 82.9% in the assay on SNB-75 CNS. Moreover, the growth in the assay on SNB-19 CNS is 99.6%; in the assay with U251 CNS it was 104%; in the assay with PC-3 prostate, 86.3%; with SK-MEL-5 melanoma it was 95.2%; in the assay with UACC-62 melanoma, 88.6%; in the assay on LOX IMVI melanoma, 100%. For the same compound, the figures for the growth in the assay with SK-MEL-28 melanoma and in the assay with SK-MEL-2 melanoma were 98% and 105%, respectively.
Regarding `Clc1ccc2c(NCCCn3ccnc3)c3oc4ccccc4c3nc2c1`, the growth was 8.56% (active) in the assay with K-562 leukemia; 43.2% in the assay on MALME-3M melanoma; 36.7% in the assay with MDA-MB-231 breast; 32.3% with RXF 393 renal; 45.3% in the assay with SF-268 CNS; 26.3% in the assay with SF-295 CNS. The growth is 27.4% in the assay with SF-539 CNS; 80.7% in the assay on UACC-257 melanoma; 61.7% in the assay with M14 melanoma; 13.7% with HCT-15 colon; 19.4% in the assay with HT29 colon; 47.8% in the assay on SNB-75 CNS. Further, the growth with SNB-19 CNS is 57.1%; in the assay on U251 CNS, 19.6%; in the assay with PC-3 prostate it was 47.9%; in the assay with SK-MEL-5 melanoma it was 76%; with UACC-62 melanoma, 66.1%; in the assay with LOX IMVI melanoma, 14.4%. Besides, the results for the growth in the assay on SK-MEL-28 melanoma and in the assay on SK-MEL-2 melanoma were 68.2% and 84.9%, respectively.
As for `Cc1nc(-c2cc3ccccc3oc2=O)ccc1C(=O)/C=C/c1ccccn1`, the growth in the assay on K-562 leukemia was 7.22% (active); in the assay on MALME-3M melanoma, 88.3%; in the assay with MDA-MB-231 breast it was 12.8%; in the assay with RXF 393 renal, 32.3%; in the assay with SF-268 CNS, 78.5%; in the assay with SF-295 CNS, 71.1%. For the same compound, the growth with SF-539 CNS was 2.25% (active); with UACC-257 melanoma, 101%; in the assay with M14 melanoma, 80.2%; in the assay on HCT-15 colon it was -33.3% (active); with HT29 colon, 2.1% (active); in the assay with SNB-75 CNS, 56.3%. The growth with SNB-19 CNS was 71.6%; with U251 CNS, 8% (active); in the assay with PC-3 prostate it was 68.2%; with SK-MEL-5 melanoma, 95.9%; with UACC-62 melanoma, 71.1%; in the assay on LOX IMVI melanoma it was -84.5% (active). Also, the results for the growth in the assay with SK-MEL-28 melanoma and in the assay on SK-MEL-2 melanoma were 95.1% and 108%, respectively.
Turning to `O=C(CCCN1C(=O)/C(=C/c2ccccc2F)SC1=S)N1CCOCC1`, the growth in the assay with K-562 leukemia was 59.7%; in the assay with MALME-3M melanoma, 72.5%; in the assay on MDA-MB-231 breast, 73.4%; with RXF 393 renal, 83.7%; in the assay with SF-268 CNS, 95.6%; in the assay with SF-295 CNS, 103%. For the same compound, the growth in the assay with SF-539 CNS is 92.7%; in the assay on UACC-257 melanoma, 83.6%; with M14 melanoma, 77.6%; in the assay with HCT-15 colon, 74.3%; with HT29 colon, 99.2%; in the assay on SNB-75 CNS it was 79.3%. The growth in the assay with SNB-19 CNS is 101%; in the assay on U251 CNS, 86.1%; in the assay on PC-3 prostate it was 105%; in the assay on SK-MEL-5 melanoma it was 97.1%; in the assay with UACC-62 melanoma, 81.5%; in the assay on LOX IMVI melanoma, -63.6% (active). Moreover, the growth was 89.7% in the assay on SK-MEL-28 melanoma and 115% with SK-MEL-2 melanoma.
As to `COc1cc(OC)c(C2C(Cl)C(=O)N2Nc2ncnc3ccccc23)cc1OC` (stereo not given), the growth was 100% with K-562 leukemia; 93.2% with MALME-3M melanoma; 87.3% in the assay with MDA-MB-231 breast; 112% with RXF 393 renal; 99.2% in the assay on SF-268 CNS; 102% in the assay on SF-295 CNS. The growth in the assay with SF-539 CNS was 104%; in the assay on UACC-257 melanoma it was 111%; with M14 melanoma, 88.6%; in the assay on HCT-15 colon it was 101%; with HT29 colon, 112%; in the assay with SNB-75 CNS it was 80.5%. The growth is 98.9% in the assay with SNB-19 CNS; 91.7% with U251 CNS; 89.6% in the assay on PC-3 prostate; 99.3% in the assay with SK-MEL-5 melanoma; 91.7% in the assay on UACC-62 melanoma; 45.6% with LOX IMVI melanoma. The growth in the assay with SK-MEL-28 melanoma is 105%; in the assay on SK-MEL-2 melanoma, 121%.
Regarding `CCCC(=O)NC(c1ccc2c(c1)OC(F)(F)O2)c1cc(C)c2cccnc2c1O` (stereo not given), the growth with K-562 leukemia is 15.9%; in the assay on MALME-3M melanoma, 14.4%; with MDA-MB-231 breast it was 34.8%; with RXF 393 renal, 55.4%; in the assay with SF-268 CNS, 18.7%; with SF-295 CNS, 20.9%. For the same compound, the growth in the assay on SF-539 CNS is 8.69% (active); in the assay with UACC-257 melanoma, 3.17% (active); with M14 melanoma, -11.5% (active); with HCT-15 colon it was 39.3%; with HT29 colon it was 32.3%; in the assay on SNB-75 CNS, 40.4%. Also, the growth is 22.5% with SNB-19 CNS; 14.8% in the assay with U251 CNS; 36.6% in the assay on PC-3 prostate; -31.2% (active) in the assay on SK-MEL-5 melanoma; -16.7% (active) with UACC-62 melanoma; 21.1% with LOX IMVI melanoma. Also, the growth is 17.1% in the assay with SK-MEL-28 melanoma and 40.2% with SK-MEL-2 melanoma.
Take `c1ccc2c(NCCCN3CCOCC3)c3oc4ccccc4c3nc2c1`: the growth with K-562 leukemia is 2.74% (active); in the assay with MALME-3M melanoma, -25.9% (active); in the assay with MDA-MB-231 breast, -27.9% (active); in the assay on RXF 393 renal, -76.2% (active); in the assay on SF-268 CNS, -3.87% (active); in the assay with SF-295 CNS, -17.6% (active). The growth in the assay with SF-539 CNS was -29.5% (active); with UACC-257 melanoma it was -7.26% (active); with M14 melanoma it was -32% (active); in the assay with HCT-15 colon, 0.78% (active); with HT29 colon, -48.2% (active); in the assay on SNB-75 CNS, -4.26% (active). Moreover, the growth with SNB-19 CNS is 5.03% (active); in the assay with U251 CNS, -2.33% (active); in the assay with PC-3 prostate, 7.6% (active); in the assay with SK-MEL-5 melanoma, -90.4% (active); in the assay on UACC-62 melanoma it was -52.1% (active); in the assay with LOX IMVI melanoma, -38.6% (active). In addition, the figures for the growth in the assay with SK-MEL-28 melanoma and in the assay with SK-MEL-2 melanoma were -46.9% (active) and -75.4% (active), respectively.
